Screens deposited in PubChem BioAssay by National Center for Advancing Translational Sciences (NCATS).
Hits are enriched below; roughly 1.7% of the tested compounds scored in any of these assays.
GLP1R inv ag: GLP-1 receptor (human) inverse agonism; HEK293 GLP-1R CRE-luciferase, luminescence, 24 h; GLP-1R form is constitutively active; Potency, µM (top dose mostly 38.3 µM), hits mostly inhibitors; 410,000 tested, 1.6% active; AID 624417; note: nearly all actives have a fitted effect of over 55% in size
Target sequence (P43220 whole entry, looked up): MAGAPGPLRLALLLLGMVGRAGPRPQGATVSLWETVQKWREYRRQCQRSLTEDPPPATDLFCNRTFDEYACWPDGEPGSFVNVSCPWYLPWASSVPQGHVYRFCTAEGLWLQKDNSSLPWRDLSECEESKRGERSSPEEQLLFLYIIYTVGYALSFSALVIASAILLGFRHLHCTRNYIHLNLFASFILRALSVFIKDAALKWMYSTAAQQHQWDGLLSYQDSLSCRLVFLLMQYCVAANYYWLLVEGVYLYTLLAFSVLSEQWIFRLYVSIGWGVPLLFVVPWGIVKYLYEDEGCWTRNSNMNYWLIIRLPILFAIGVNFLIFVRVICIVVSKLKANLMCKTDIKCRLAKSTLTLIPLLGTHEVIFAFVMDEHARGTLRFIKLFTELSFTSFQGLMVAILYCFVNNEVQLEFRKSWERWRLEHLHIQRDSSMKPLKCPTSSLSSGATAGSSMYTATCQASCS
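Inverse agonism was detected as reduced cAMP-driven luciferase luminescence after 24 h compound treatment. The cells were HEK293 clones expressing constitutively active human GLP-1R with the reporter. Reporter-only and GPR119 cell lines served as counterscreen controls.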
LDHA block: inhibitors of human lactate dehydrogenase A; AID 1347041; activity change, % (values are at about 110 or 230 µM); P00338; purified LDHA, NADH/diaphorase-resazurin fluorescence; active compounds read low; 480,000 tested, 0.15% active; in the data active = activity change below about -30%; inconclusive = mostly about -25% to -30%
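LDH5 2 nM; NADH 0.06 mM, pyruvate 0.2 mM; 200 mM Tris pH 7.4, EDTA, Tween-20; 5 min RT. Detection: diaphorase 0.133 mg/mL + resazurin 37 µM, fluorescence ex540/em590 at 0 and 20 min; normalized to enzyme-free and DMSO wells.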
IDH1 R132H inh: blocks human mutant IDH1 R132H enzyme. AID 602179. Potency, µM (doses to about 76.6 µM), hits mostly inhibitors. 390,000 tested, 0.093% active. O75874. IDH1-R132H enzyme, NADPH consumption, diaphorase/resazurin fluorescence; note: nearly all actives have a fitted effect of over 65% in size
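IDH1-R132H (0.5 ug/mL dispensed) in pH 7.5 Tris buffer was preincubated 30 min with compound, then given a substrate mix of 0.016 mM NADPH and 2 mM alpha-KG for 80 min at room temperature; remaining NADPH was read by diaphorase/resazurin fluorescence.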
GLP1R cytotox: cytotoxic in the GLP-1 receptor inverse agonist counter-screen; Potency, µM (highest dose often 38.3 µM), actives largely listed as inhibitors; 410,000 tested, 0.13% active; HEK293 cAMP-luciferase reporter cells, luminescence, 24 h;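 note: loss of luciferase light is scored as toxicity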
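Quantitative HTS format, 1536 wells, 200 cells/uL seeded. Compounds: 23 nL, 24 h, 37 °C. Detection: luciferase reagent, luminescence at 12 min RT; decreased signal taken as cytotoxic.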
GLP-1R agonist: activates the human GLP-1 receptor | P43220 | HEK293 GLP-1R CRE-luciferase, luminescence, 4-6 h; cells express a hypersensitive GLP-1R form | Potency, µM (highest dose often 45.6 µM), hits mostly activators | 380,000 tested, 0.007% active
PTHR1 ag: agonists of human PTHR1 parathyroid hormone receptor | AID 743266 | Q03431 | HEK293 GP2 PTHR1 cells, GloSensor cAMP luminescence, 1 h | Potency, µM (titrated, usually from 115 µM), usual class: activators | 410,000 tested, 0.075% active; note: nearly all actives have a fitted effect of over 55% in size
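HEK-293-derived GP2 cells expressing PTHR1 and a GloSensor cAMP reporter, 3,000/well, plated overnight, given luciferin plus IBMX (each 0.5 mM as added) for 1 h at 37 °C, then compound for 1 h at 37 °C. Luminescence was read after 15 min at room temperature.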
A number is an active result. Unless noted, calls come from the whole dose curve; as a rule, active = well fitted curve in the direction sought with a large enough effect; inconclusive = small, poorly fitted or top-dose-only effect, or another doubt; inactive = no such curve, though single readings can be large; an effect the other way counts as inactive or inconclusive.

Screening N#C/C(=C\c1ccc(OCc2ccc(C(=O)O)cc2)cc1)C(=O)NCc1ccccc1 returned GLP1R inv ag inactive, LDHA block inactive, IDH1 R132H inh inactive, GLP1R cytotox inactive, GLP-1R agonist inactive and PTHR1 ag inactive.
`Cn1ncc(Br)c1C(=O)N1CCCC1` gave GLP1R inv ag inactive, LDHA block inactive, IDH1 R132H inh inactive, GLP1R cytotox inactive, GLP-1R agonist inactive and PTHR1 ag inactive.
Screening O=C(COc1cccc(C(F)(F)F)c1)Nc1ccccc1N1CCCCC1 returned GLP1R inv ag inactive, LDHA block inactive, IDH1 R132H inh inactive, GLP1R cytotox inactive, GLP-1R agonist inactive and PTHR1 ag inactive.
Screening CN(C)C(=O)c1ccc2c(c1)NC(=O)CS2 returned LDHA block inactive.
Screening CC1CCC(C(C)C)C(OCC(O)CNC(C)(C)C)C1 (stereo unspecified) returned GLP1R inv ag 11.2µM, LDHA block inactive, IDH1 R132H inh inactive, GLP1R cytotox inactive, GLP-1R agonist inactive and PTHR1 ag inactive.
For CC(C)(C)c1cc(C(=O)NCCN2CCCC2)cc(C(C)(C)C)c1 the results were GLP1R inv ag 13µM, LDHA block inactive, IDH1 R132H inh inactive, GLP1R cytotox inactive, GLP-1R agonist inactive and PTHR1 ag inactive.
Screening COc1ccc(-n2c(-c3ccc(Cl)cc3)cc3c2CC(C)(C)CC3=O)c(OC)c1 returned GLP1R inv ag inconclusive, LDHA block inactive, IDH1 R132H inh inactive, GLP1R cytotox inactive and PTHR1 ag inactive.
Screening CCOC(=O)N1CCc2c(sc(NCc3ccc(OCC)cc3)c2C(=O)Nc2ccc(OC)cc2OC)C1 returned GLP1R inv ag inconclusive, LDHA block inactive, GLP1R cytotox inactive and PTHR1 ag inactive.
For O=c1c2cc(F)ccc2sn1-c1ccccc1Cl the results were GLP1R inv ag inconclusive, LDHA block -42.9, IDH1 R132H inh inactive, GLP1R cytotox inactive, GLP-1R agonist inactive and PTHR1 ag inactive.
For CC(CNC(=O)c1cnn(-c2ccc(F)cc2)c1-n1cccc1)c1ccccc1 (stereo unspecified) the results were GLP1R inv ag 10µM, LDHA block inactive, IDH1 R132H inh inactive, GLP1R cytotox inactive, GLP-1R agonist inactive and PTHR1 ag inactive.
`CCN(CC)CCn1c(=N)n(CC(O)COc2cccc(C)c2)c2ccccc21` (stereo unspecified) gave GLP1R inv ag inconclusive, LDHA block inactive, IDH1 R132H inh inactive, GLP1R cytotox inconclusive, GLP-1R agonist inactive and PTHR1 ag inactive.
For CCN(CC)c1ccc(NC(=O)CN2CCN(c3ccc(F)cc3)CC2)cc1 the results were GLP1R inv ag 10µM, LDHA block inactive, IDH1 R132H inh inactive, GLP1R cytotox inactive, GLP-1R agonist inactive and PTHR1 ag inactive.
COc1cc(NC(=O)c2ccc(Cn3cc(Cl)cn3)cc2)ccc1OC(F)F was read as LDHA block inactive.
`COc1cc(-c2nc(-c3cccc(Cl)c3)c(-c3ccccc3)[nH]2)cc(OC)c1OC` gave GLP1R inv ag 3.5µM, LDHA block inactive, IDH1 R132H inh inactive, GLP1R cytotox inconclusive and PTHR1 ag inactive.
CCN(Cc1ccccc1)C(=O)c1cccc(S(=O)(=O)N2CCN(Cc3ccccc3)CC2)c1 was read as GLP1R inv ag inconclusive, LDHA block inactive, IDH1 R132H inh inactive, GLP1R cytotox inactive, GLP-1R agonist inactive and PTHR1 ag inactive.
Screening C=CCNC(=S)NNc1nc2c(c(=O)[nH]1)C1(CCCCC1)Cc1ccccc1-2 returned GLP1R inv ag 10µM, LDHA block inactive, IDH1 R132H inh inactive, GLP1R cytotox inactive, GLP-1R agonist inactive and PTHR1 ag inactive.
`O=C(Nc1nc2cc3c(cc2s1)OCO3)C1=COCCO1` gave GLP1R inv ag 2.2µM, LDHA block inactive, IDH1 R132H inh inactive, GLP1R cytotox inactive, GLP-1R agonist inactive and PTHR1 ag inactive.
Screening Cc1cc(C)c2nc(N(CCCN(C)C)C(=O)c3ccc(S(=O)(=O)N4CC(C)OC(C)C4)cc3)sc2c1 (stereo unspecified) returned GLP1R inv ag 10µM, LDHA block inactive, IDH1 R132H inh inactive, GLP1R cytotox inactive, GLP-1R agonist inactive and PTHR1 ag inactive.
c1ccc(-c2nnsc2-c2ccccc2)cc1 was read as GLP1R inv ag inconclusive, LDHA block inactive, IDH1 R132H inh inactive, GLP1R cytotox inactive, GLP-1R agonist inactive and PTHR1 ag inactive.
CC(=O)Nc1nc2cc3c(cc2s1)OCO3 was read as GLP1R inv ag inactive, LDHA block inactive, IDH1 R132H inh inactive, GLP1R cytotox inactive, GLP-1R agonist inactive and PTHR1 ag inactive.
Screening CC(NC(=O)/C(=C/c1ccc(OC(F)F)cc1)c1ccccc1)c1ccccc1 (stereo unspecified) returned GLP1R inv ag 4.5µM, LDHA block inactive, IDH1 R132H inh inactive, GLP1R cytotox inactive, GLP-1R agonist inactive and PTHR1 ag inactive.
CCNS(=O)(=O)c1cccc(C(=O)OCc2nc3ccccc3nc2C)c1 was read as LDHA block inactive.
Cc1c(C(=O)Nc2nonc2-c2cccs2)oc2ccccc12 was read as LDHA block inactive.
COc1ccc(NC(=O)CC2C(=O)N(C)C(=S)N2CCc2ccc(F)cc2)cc1 (stereo unspecified) was read as GLP1R inv ag 11.2µM, LDHA block inactive, IDH1 R132H inh inactive, GLP1R cytotox inactive, GLP-1R agonist inactive and PTHR1 ag inactive.
Screening FC(F)(F)c1cccc(NC(=S)NC2CC2)c1 returned LDHA block inactive.
Screening CCOc1ccc(N2C(=O)c3ccccc3NC23CCCCC3)cc1 returned LDHA block inactive.
For Cc1ccc(NC(=O)c2cc(S(=O)(=O)N3CCCc4ccccc43)ccc2F)cc1F the results were GLP1R inv ag 12.6µM, LDHA block inactive, IDH1 R132H inh inactive, GLP1R cytotox inactive and PTHR1 ag inactive.
Screening Cn1c(=O)c2c(nc(NCc3ccc(S(N)(=O)=O)cc3)n2Cc2ccccc2)n(C)c1=O returned LDHA block inactive.
`Cc1ccc(-c2cnc3n2CCCCC3)cc1` gave GLP1R inv ag inconclusive, LDHA block inactive, IDH1 R132H inh inactive, GLP1R cytotox inconclusive, GLP-1R agonist inactive and PTHR1 ag inactive.
`C[C@@H]1CN(C2CCN(Cc3nc(C(c4ccccc4)c4ccccc4)no3)CC2)C[C@H](C)O1` gave GLP1R inv ag inconclusive, LDHA block inactive, IDH1 R132H inh inactive, GLP1R cytotox inactive, GLP-1R agonist inactive and PTHR1 ag inactive.
Screening O=C(Nc1ccc2c(c1)OCO2)c1cc(C2CCCCN2C(=O)CCCc2ccccc2)on1 (stereo unspecified) returned GLP1R inv ag 8.9µM, LDHA block inactive, GLP1R cytotox inactive, GLP-1R agonist inactive and PTHR1 ag inactive.
`COc1ccccc1-c1nc(-c2ccccn2)no1` gave GLP1R inv ag 3.55µM, LDHA block inactive, IDH1 R132H inh inactive, GLP1R cytotox inactive, GLP-1R agonist inactive and PTHR1 ag inactive.
`COc1ccc(C2=CC(=O)C[C@H](c3ccc(Cl)cc3)C2)cc1` gave GLP1R inv ag inconclusive, LDHA block inactive, IDH1 R132H inh inactive, GLP1R cytotox inactive, GLP-1R agonist inactive and PTHR1 ag inactive.
